Source: PubChem BioAssay (EPA / NIEHS)
Records with an inconclusive call do not appear. The source made the active and inactive calls. How the source made its calls, unless noted: active means hit-call score of the fitted dose curve at least 0.9, where 1 is the maximum; inactive means score below 0.9.

Tests used:
[1] = biological target: Nuclear respiratory factor 1 (Homo sapiens) (UniProt Q16656); experiment: ATG_NRF1_CIS: Attagene CIS-FACTORIAL HepG2 Assay for human Nuclear Respiratory Factor 1 (NRF1) Orphan Gene (AID 2282987); conditions: HepG2 NRF1 cis-element reporter, Attagene multiplex; actives raise or lower the signal
How it was run: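 Measured: fluorescent reporter-specific RT-PCR products from transfected HepG2 cells, separated by capillary electrophoresis. Exposure lasted 24 h. Analysis used bidirectional curve fitting with DMSO as negative control.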

[2] = ATG_NFI_CIS: Attagene CIS-FACTORIAL HepG2 Assay for human Nuclear Factor I (NFI) (AID 2282989); conditions: HepG2 cis-regulatory reporter, NFI response element transcription; actives raise or lower the signal
How it was run: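 Cells: human liver HepG2, transiently transfected with promoter-regulated reporter transcription units. Exposure 24 h. Detection: fluorescent RT-PCR products separated by capillary electrophoresis, normalised to DMSO negative control.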

[3] = biological target: Myc proto-oncogene protein (Homo sapiens) (UniProt P01106); experiment: ATG_Myc_CIS: Attagene CIS-FACTORIAL HepG2 Assay for human Myelocytomatosis (Myc) Proto-Oncogene Transcription Factor (AID 2282990); conditions: HepG2, Attagene cis-reporter transcription factor activity; actives raise or lower the signal
How it was run: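 After 24 h chemical treatment of HepG2 cells carrying multiplexed cis-regulated reporter constructs, reporter transcripts quantified by RT-PCR and capillary electrophoresis of fluorescent fragments. Gain or loss fitted against DMSO baseline.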

[4] = ATG_NRF2_ARE_CIS: Attagene CIS-FACTORIAL HepG2 Assay for human Nuclear Factor Erythroid 2 Related Factor 2 (NFR2) response to Antioxidant Response Elements (ARE) (AID 2282992); conditions: HepG2 Attagene ARE/NRF2 reporter, transcription factor activity; actives raise or lower the signal
How it was run: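 Multiplexed reporter mRNA profiling in HepG2 after a 24 h chemical exposure. Curves fitted in both directions relative to DMSO negative control.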

[5] = ATG_Oct_MLP_CIS: Attagene CIS-FACTORIAL HepG2 Assay for human Octamer-Binding Transcription Factor (Oct) (AID 2282993); conditions: HepG2 Attagene cis-factorial Oct reporter, mRNA; actives raise or lower the signal
How it was run: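 HepG2, transient MRTU transfection, cis promoter elements; 24 h dosing; RT-PCR/CE fluorescence read-out of reporter mRNA; fit both directions vs DMSO.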

[6] = BSK_3C_uPAR: BioMAP Diversity Plus: 3C Assay for Urokinase-type plasminogen activator receptor (uPAR) Biomarker Activity (AID 2282998); conditions: BioMAP 3C HUVEC, uPAR biomarker ELISA; actives raise or lower the signal
How it was run: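 A multiplexed primary-cell system built on human umbilical vein endothelium was used, with chemical present for 24 h before reading. Cell-surface uPAR was detected by ELISA; signal change in either direction counted against DMSO.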

[7] = BSK_3C_VCAM1: BioMAP Diversity Plus: 3C Assay for Vascular cell adhesion molecule 1 (VCAM1) Biomarker Activity (AID 2282999); conditions: BioMAP 3C HUVEC, VCAM1 ELISA, cytokine-stimulated; actives raise or lower the signal
How it was run: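 Endothelial cells from human umbilical vein are treated with test chemical. At 24 h, VCAM-1 is measured by ELISA, and responses in either direction are fitted relative to DMSO.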

[8] = BSK_4H_Eotaxin3: BioMAP Diversity Plus: 4H Assay for Eotaxin 3 Biomarker Activity (AID 2283000); conditions: primary human endothelial cells (HUVEC); actives raise or lower the signal
How it was run: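 Chemicals were added to human umbilical vein endothelium cultures, and Eotaxin-3 was quantified by ELISA at 24 h. Values were derived by bidirectional fitting with DMSO serving as negative control and activity baseline.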

[9] = biological target: human Peroxisome Proliferator-activated Receptor alpha (PPARa), PPARA (gene 5465) (UniProt Q07869); experiment: ATG_PPARa_TRANS: Attagene TRANS-FACTORIAL HepG2 Assay for human Peroxisome Proliferator-activated Receptor alpha (PPARa) (AID 2283001; active means hit-call score of the fitted dose curve at least 0.9, where 1 is the maximum)
How it was run: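 Reporter transcripts from GAL4-UAS units in transfected HepG2 were quantified 24 h after dosing. Detection used reverse transcription, PCR, fluorescent primer extension and capillary electrophoresis, with DMSO as baseline.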

[10] = biological target: human Retinoic Acid Receptor beta (RARb), RARB (gene 5915) (UniProt P10826); experiment: ATG_RARb_TRANS: Attagene TRANS-FACTORIAL HepG2 Assay for human Retinoic Acid Receptor beta (AID 2283004; active means hit-call score of the fitted dose curve at least 0.9, where 1 is the maximum)
How it was run: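 Transient transfection of HepG2 with multiple reporter units → chemical dosing, 24 h → total RNA isolation → RT with oligo(dT) → reporter-specific PCR, 6-FAM primer extension, HpaI digest → capillary electrophoresis. Positive direction vs DMSO control.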

[11] = biological target: Retinoic acid receptor alpha (Homo sapiens) (UniProt P10276); experiment: ATG_RARa_TRANS: Attagene TRANS-FACTORIAL HepG2 Assay for human Retinoic Acid Receptor alpha (RARa) (AID 2283005; active means hit-call score of the fitted dose curve at least 0.9, where 1 is the maximum)
How it was run: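 Reporter transcripts, measured by RT-PCR with fluorescent labeling and capillary electrophoresis after 24 h dosing, reflect activity of an exogenous human RARa–GAL4 fusion in transiently transfected HepG2. Fitted for increase relative to DMSO.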

[12] = BSK_3C_Proliferation: Cell Proliferation Assessment in the BioMAP Diversity Plus: 3C Assay (AID 2283006); conditions: primary human endothelial cells (HUVEC);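 on AC50: potency may reflect either rise or fall in cell number versus DMSO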
How it was run: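 Proliferation of human vascular endothelial primary cells after 48 h dosing, quantified as SRB-stained protein at 560 nm relative to DMSO.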

[13] = biological target: Cellular tumor antigen p53 (Homo sapiens) (UniProt P04637); experiment: ATG_p53_CIS: Attagene CIS-FACTORIAL HepG2 Assay for human p53 Transcription Factor (AID 2282994); conditions: HepG2 p53 cis-element reporter, Attagene mRNA; actives raise or lower the signal
How it was run: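 Multiplexed reporter mRNA assay in human HepG2 liver cells; cis-regulated units report endogenous factor activity. Values come from bidirectional curve fitting against DMSO negative control after 24 h treatment.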

[14] = BSK_3C_TissueFactor: BioMAP Diversity Plus: 3C Assay for Tissue Factor Biomarker Activity (AID 2282997); conditions: BioMAP 3C HUVEC, tissue factor biomarker readout; actives raise or lower the signal
How it was run: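 ELISA read-out of Tissue Factor levels on human umbilical vein endothelium collected 24 h after chemical dosing. Gain or loss of signal was fitted relative to DMSO.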

[15] = biological target: human Peroxisome Proliferator-activated Receptor delta (PPARd), PPARD (gene 5467) (UniProt Q03181); experiment: ATG_PPARd_TRANS: Attagene TRANS-FACTORIAL HepG2 Assay for human Peroxisome Proliferator-activated Receptor delta (PPARd) (AID 2283002; active means hit-call score of the fitted dose curve at least 0.9, where 1 is the maximum)
How it was run: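 Read-out is induced reporter mRNA, quantified by RT-PCR with fluorescent labelling and capillary electrophoresis after 24 h dosing. Cells are HepG2 transiently carrying multiple GAL4-UAS reporter units driven by exogenous NR-GAL4 chimeras; DMSO serves as baseline.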

[16] = read-out: Intercellular Adhesion Molecule 1 (ICAM1), ICAM1 (gene 3383); experiment: BSK_3C_ICAM1: BioMAP Diversity Plus: 3C Assay for Intercellular Adhesion Molecule 1 (ICAM1) Biomarker Activity (AID 2283003); conditions: primary human endothelial cells (HUVEC); actives raise or lower the signal
How it was run: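 Human vascular endothelial primary cells, 3C conditions, 24 h treatment. ICAM-1 by ELISA.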

[17] = biological target: Peroxisome proliferator-activated receptor gamma (Homo sapiens) (UniProt P37231); experiment: ATG_PPARg_TRANS: Attagene TRANS-FACTORIAL HepG2 Assay for human Peroxisome Proliferator-activated Receptor-gamma (PPARg) (AID 2283007; active means hit-call score of the fitted dose curve at least 0.9, where 1 is the maximum)
How it was run: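 Twenty-four hours after chemical dosing of transiently transfected HepG2 cells, isolated RNA was converted to cDNA, reporter sequences amplified and 6-FAM-labelled, then HpaI-digested and analysed by capillary electrophoresis. Signal increase against DMSO was fitted.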

[18] = biological target: Nuclear receptor subfamily 1 group I member 2 (Homo sapiens) (UniProt O75469); experiment: ATG_PXR_TRANS: Attagene TRANS-FACTORIAL HepG2 Assay for human Pregnane X Receptor (PXR) (AID 2283008; active means hit-call score of the fitted dose curve at least 0.9, where 1 is the maximum)
How it was run: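 Measures mRNA induction of a GAL4-UAS-driven reporter in human HepG2 cells transiently expressing PXR fused to Gal4, following 24 h treatment. DMSO served as negative control and baseline.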

[19] = biological target: human Retinoic Acid Receptor gamma (RARg), RARG (gene 5916) (UniProt P13631); experiment: ATG_RARg_TRANS: Attagene TRANS-FACTORIAL HepG2 Assay for human Retinoic Acid Receptor gamma (RARg) (AID 2283009; active means hit-call score of the fitted dose curve at least 0.9, where 1 is the maximum)
How it was run: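 HepG2, RARg-GAL4 TRANS system, 24 h exposure; reporter mRNA by RT-PCR + CE fluorescence; increase over DMSO.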

Measured: AC50

Chain of Nuclear respiratory factor 1 (Homo sapiens) (Q16656 whole entry, looked up): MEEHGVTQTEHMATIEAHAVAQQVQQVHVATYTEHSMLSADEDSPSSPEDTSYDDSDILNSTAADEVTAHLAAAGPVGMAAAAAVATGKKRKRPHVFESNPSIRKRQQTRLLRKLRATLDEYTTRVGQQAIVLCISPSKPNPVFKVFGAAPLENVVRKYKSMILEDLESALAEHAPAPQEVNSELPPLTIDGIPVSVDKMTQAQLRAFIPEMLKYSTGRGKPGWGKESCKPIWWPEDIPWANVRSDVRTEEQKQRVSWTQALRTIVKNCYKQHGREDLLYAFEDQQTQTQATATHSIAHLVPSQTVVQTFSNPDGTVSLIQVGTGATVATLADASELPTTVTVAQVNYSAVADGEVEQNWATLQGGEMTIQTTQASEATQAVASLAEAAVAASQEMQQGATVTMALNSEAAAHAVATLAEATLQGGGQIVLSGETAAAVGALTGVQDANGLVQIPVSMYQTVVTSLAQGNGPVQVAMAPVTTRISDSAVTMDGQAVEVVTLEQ
Chain of Nuclear receptor subfamily 1 group I member 2 (Homo sapiens) (O75469 whole entry, looked up, the tested form may be a part): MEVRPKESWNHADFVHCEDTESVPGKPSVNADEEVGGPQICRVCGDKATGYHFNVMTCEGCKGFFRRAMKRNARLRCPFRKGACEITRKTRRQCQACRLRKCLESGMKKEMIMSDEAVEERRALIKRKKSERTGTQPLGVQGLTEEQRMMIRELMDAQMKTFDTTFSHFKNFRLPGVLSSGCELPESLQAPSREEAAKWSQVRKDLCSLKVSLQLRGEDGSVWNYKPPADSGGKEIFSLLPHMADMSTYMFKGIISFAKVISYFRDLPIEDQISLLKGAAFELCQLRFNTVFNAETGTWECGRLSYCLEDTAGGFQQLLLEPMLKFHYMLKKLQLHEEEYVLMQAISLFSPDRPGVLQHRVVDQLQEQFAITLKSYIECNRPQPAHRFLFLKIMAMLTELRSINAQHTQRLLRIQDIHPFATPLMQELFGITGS
Chain of human Peroxisome Proliferator-activated Receptor alpha (PPARa), PPARA (gene 5465) (Q07869 whole entry, looked up, the tested form may be a part): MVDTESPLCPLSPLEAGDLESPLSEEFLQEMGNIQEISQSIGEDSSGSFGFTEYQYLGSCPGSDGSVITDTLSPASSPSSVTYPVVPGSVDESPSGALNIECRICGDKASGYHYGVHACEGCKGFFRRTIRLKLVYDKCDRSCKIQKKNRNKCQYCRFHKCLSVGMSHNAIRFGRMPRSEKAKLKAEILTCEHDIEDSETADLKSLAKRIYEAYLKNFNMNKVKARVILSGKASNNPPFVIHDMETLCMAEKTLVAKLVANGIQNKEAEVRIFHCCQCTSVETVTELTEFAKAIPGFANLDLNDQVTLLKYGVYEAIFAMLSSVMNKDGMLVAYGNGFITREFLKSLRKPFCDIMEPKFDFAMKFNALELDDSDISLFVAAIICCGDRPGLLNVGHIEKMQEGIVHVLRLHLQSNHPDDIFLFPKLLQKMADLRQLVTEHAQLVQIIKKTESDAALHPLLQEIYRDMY
Chain of Myc proto-oncogene protein (Homo sapiens) (P01106 whole entry, looked up, the tested form may be a part): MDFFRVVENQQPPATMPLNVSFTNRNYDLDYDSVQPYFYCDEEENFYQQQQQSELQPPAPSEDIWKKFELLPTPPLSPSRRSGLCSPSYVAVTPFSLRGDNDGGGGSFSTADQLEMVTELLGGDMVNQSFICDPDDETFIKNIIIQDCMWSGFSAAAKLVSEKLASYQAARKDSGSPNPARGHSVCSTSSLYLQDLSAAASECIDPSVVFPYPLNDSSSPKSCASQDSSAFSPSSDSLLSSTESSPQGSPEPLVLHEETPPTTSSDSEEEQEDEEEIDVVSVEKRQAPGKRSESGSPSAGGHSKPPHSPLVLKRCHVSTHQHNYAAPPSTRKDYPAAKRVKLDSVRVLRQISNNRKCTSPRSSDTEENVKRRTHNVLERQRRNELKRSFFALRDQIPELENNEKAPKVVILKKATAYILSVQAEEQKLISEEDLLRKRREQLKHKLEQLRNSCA
Chain of Cellular tumor antigen p53 (Homo sapiens) (P04637 whole entry, looked up): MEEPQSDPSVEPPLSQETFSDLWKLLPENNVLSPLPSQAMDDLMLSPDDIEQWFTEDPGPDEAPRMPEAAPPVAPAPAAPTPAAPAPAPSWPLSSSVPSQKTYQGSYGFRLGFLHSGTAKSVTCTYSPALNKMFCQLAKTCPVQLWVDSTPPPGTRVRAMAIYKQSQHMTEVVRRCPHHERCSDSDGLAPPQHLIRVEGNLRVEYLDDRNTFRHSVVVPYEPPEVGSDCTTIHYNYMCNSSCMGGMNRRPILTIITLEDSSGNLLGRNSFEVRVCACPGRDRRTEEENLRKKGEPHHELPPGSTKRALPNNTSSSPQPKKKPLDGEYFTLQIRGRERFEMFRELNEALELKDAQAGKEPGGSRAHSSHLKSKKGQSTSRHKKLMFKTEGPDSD
Chain of human Peroxisome Proliferator-activated Receptor delta (PPARd), PPARD (gene 5467) (Q03181 whole entry, looked up, the tested form may be a part): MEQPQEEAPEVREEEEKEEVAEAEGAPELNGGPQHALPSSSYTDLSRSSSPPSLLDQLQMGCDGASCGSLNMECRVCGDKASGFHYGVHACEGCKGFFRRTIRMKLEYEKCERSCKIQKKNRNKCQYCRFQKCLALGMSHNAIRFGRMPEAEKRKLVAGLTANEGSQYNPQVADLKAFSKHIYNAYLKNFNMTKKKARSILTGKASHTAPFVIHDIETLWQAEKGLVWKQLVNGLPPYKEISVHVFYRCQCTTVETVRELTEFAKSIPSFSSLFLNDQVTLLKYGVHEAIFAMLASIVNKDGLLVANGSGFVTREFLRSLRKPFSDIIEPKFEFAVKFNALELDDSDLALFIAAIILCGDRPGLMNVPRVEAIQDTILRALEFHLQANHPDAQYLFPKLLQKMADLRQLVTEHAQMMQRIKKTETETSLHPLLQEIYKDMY
Chain of Peroxisome proliferator-activated receptor gamma (Homo sapiens) (P37231 whole entry, looked up): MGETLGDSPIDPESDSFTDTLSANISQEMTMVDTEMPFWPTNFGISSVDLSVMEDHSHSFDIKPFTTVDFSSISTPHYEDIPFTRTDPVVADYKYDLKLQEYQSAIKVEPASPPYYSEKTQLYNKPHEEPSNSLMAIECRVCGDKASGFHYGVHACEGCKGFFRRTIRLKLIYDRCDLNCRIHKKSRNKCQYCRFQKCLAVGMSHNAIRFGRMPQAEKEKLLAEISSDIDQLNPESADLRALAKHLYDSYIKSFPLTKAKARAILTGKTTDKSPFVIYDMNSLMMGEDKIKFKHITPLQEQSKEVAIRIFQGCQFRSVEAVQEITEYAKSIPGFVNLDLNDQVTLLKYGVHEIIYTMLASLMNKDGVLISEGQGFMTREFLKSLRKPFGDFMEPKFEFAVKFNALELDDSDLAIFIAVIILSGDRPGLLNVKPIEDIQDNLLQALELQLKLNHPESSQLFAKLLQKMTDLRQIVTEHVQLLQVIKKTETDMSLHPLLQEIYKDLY
Chain of Retinoic acid receptor alpha (Homo sapiens) (P10276 whole entry, looked up, the tested form may be a part): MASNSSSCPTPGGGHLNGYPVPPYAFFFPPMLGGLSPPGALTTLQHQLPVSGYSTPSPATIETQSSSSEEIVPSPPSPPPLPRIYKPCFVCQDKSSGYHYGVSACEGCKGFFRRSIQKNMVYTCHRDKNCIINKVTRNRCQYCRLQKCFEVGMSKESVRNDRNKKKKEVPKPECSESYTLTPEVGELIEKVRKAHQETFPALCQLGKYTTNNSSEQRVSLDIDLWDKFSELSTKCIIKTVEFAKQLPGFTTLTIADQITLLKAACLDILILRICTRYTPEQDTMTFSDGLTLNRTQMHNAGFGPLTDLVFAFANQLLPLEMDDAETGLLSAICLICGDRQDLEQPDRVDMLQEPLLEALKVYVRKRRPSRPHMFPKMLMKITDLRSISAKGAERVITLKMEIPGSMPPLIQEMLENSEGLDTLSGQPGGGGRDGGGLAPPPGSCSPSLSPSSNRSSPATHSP
Chain of human Retinoic Acid Receptor beta (RARb), RARB (gene 5915) (P10826 whole entry, looked up): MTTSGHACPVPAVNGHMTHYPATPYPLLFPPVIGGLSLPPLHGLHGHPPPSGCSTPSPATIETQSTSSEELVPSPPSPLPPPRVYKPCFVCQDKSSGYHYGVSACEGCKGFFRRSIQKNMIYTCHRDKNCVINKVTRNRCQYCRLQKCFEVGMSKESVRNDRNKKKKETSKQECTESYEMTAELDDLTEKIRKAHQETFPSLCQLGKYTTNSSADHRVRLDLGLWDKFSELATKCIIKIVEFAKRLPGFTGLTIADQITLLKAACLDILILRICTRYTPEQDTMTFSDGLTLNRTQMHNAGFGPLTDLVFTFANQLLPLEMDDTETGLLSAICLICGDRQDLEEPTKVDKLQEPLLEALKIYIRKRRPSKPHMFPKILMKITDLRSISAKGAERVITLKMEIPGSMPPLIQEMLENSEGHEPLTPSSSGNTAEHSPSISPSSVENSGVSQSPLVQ
Chain of human Retinoic Acid Receptor gamma (RARg), RARG (gene 5916) (P13631 whole entry, looked up, the tested form may be a part): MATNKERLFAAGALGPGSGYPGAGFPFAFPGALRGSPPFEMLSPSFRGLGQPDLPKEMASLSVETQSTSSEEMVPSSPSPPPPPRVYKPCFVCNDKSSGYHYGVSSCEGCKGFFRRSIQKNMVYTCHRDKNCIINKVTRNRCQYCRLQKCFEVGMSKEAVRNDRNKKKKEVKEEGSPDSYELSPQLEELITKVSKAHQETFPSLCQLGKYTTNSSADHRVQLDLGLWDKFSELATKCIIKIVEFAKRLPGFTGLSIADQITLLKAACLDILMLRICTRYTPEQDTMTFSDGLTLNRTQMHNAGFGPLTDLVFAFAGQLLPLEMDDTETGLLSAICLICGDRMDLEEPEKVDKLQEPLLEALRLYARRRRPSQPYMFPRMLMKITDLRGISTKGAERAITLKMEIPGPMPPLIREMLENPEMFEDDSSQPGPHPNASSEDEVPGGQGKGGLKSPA

O=C(O)c1cccc(C(=O)O)c1
not listed: [13] | [14] | [15] | [16] | [17] | [18] | [19]
inactive: all other assays above

CCn1nc(C)c2c1C(=O)NCC(c1ccc(O)cc1)=N2
active: [13] 2.9 µM | [12] 20 µM | [17] 8.02 µM
not listed: [4] | [10] | [11] | [19]
inactive: all other assays above

Nc1ccn([C@@H]2O[C@H](CO)[C@@H](O)[C@@H]2O)c(=O)n1
inactive: [1] | [2] | [3] | [4] | [5] | [6] | [7] | [8] | [15] | [19]
active: [12] 0.519 µM

COS(C)(=O)=O
not listed: [9] | [10] | [11] | [13] | [15] | [16] | [18] | [19]
inactive: all other assays above

CNC(C)=O
not listed: [9] | [10] | [11] | [13] | [16] | [17] | [18] | [19]
inactive: all other assays above

OC(Cn1cncn1)(Cn1cncn1)c1ccc(F)cc1F
not listed: [9] | [10] | [11] | [15] | [16] | [17] | [19]
inactive: all other assays above

CCN(CC)C(=S)SSC(=S)N(CC)CC
active: [1] 175 µM | [2] 158 µM | [3] 83.7 µM | [5] 144 µM | [13] 137 µM | [14] 20 µM | [6] 20.6 µM | [7] 28.9 µM | [8] 32.3 µM | [16] 34.9 µM | [18] 49.6 µM
inactive: [9] | [15] | [17]
